Laboratory results reported in the supplement of paper PMC6607015.
Where a name gives a salt, the structure may show the parent alone.

Tests used:
Conditions in all cases: compound concentration in added solution (µM; 5 µl added to 20 µl cells): 10; 18 h
[1] = tested on: A431; experiment: LBPA endosome anti-LBPA integrated intensity (sum per cell), Z-score; higher = more LBPA staining
Method in brief: (§1)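 In duplicate 384-well imaging plates, 3,500 HeLa MZ or A431 cells in 20 µl per well were seeded onto 5 µl of 10 µM compound solution. The cells were incubated for 18 h, fixed in 4% PFA and stained with 6C4 anti-LBPA antibody, filipin, propidium iodide and CellTracker green before four 20× images were acquired per well. Values are AcuityXpress-normalised Z-scores of per-cell integrated LBPA or filipin intensity, obtained by MetaXpress segmentation over the whole cell or in LBPA endosomes.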

[2] = tested on: HeLa MZ; experiment: as above
Method in brief: as §1

[3] = tested on: A431; experiment: whole-cell filipin (free cholesterol) integrated intensity, Z-score; higher = more cholesterol staining
Method in brief: as §1

[4] = tested on: HeLa MZ; experiment: as above
Method in brief: as §1

[5] = tested on: A431; experiment: filipin (cholesterol) integrated intensity within LBPA endosomes, Z-score; higher = more cholesterol in LBPA endosomes
Method in brief: as §1

[6] = tested on: HeLa MZ; experiment: as above
Method in brief: as §1

SMILES	LBPA endosome anti-LBPA integrated intensity (z-score) [1]	LBPA endosome anti-LBPA integrated intensity (z-score) [2]	whole-cell filipin (z-score) [3]	whole-cell filipin (z-score) [4]	filipin (z-score) [5]	filipin (z-score) [6]
C=CCN1CC[C@]23c4c5ccc(O)c4O[C@H]2C(=O)CC[C@@]3(O)[C@H]1C5 [Naloxone hydrochloride]	-0.497	-0.128	-0.72	-1.07	-0.454	-0.503
CC(=O)[C@H]1CC[C@H]2[C@@H]3CC[C@H]4C[C@H](O)CC[C@]4(C)[C@H]3C(=O)C[C@]12C [Alfaxalone]	1.82	1.23	0.358	-0.273	0.378	-0.0632
NCCC(O)C(=O)NC1CC(N)C(OC2OC(CN)C(O)[C@H](O)[C@@H]2N)[C@H](OC2O[C@H](CO)[C@@H](O)[C@@H]2O)[C@@H]1O (some centres not stated) [Butirosin disulfate salt]	-0.571	-0.99	-0.257	0.609	-0.399	-0.239
CCNC1(c2cccs2)CCCCC1=O (configuration not stated) [Tiletamine hydrochloride]	-0.499	-0.0498	-0.0108	-0.435	-0.475	-0.463
C[N+]1(C)CCOC(O)(c2ccc(-c3ccc(C4(O)C[N+](C)(C)CCO4)cc3)cc2)C1 (configuration not stated) [Hemicholinium bromide]	-0.629	-1.27	-0.551	-0.638	-0.55	-0.667
COP(=O)(OC)C(O)C(Cl)(Cl)Cl (configuration not stated) [Trichlorfon]	-0.479	-0.711	-1.16	-1.48	-0.56	-0.592
CC[C@@H](CO)NC(=O)[C@@H]1C=C2c3cccc4[nH]cc(c34)C[C@H]2N(C)C1 [Methylergometrine maleate]	-0.539	-1.25	-0.649	-0.308	-0.495	-0.637
COc1ccc(OC)c(C(O)C(C)N)c1 (configuration not stated) [Methoxamine hydrochloride]	-0.442	0.415	-0.614	-0.834	-0.515	-0.513
CC(NC(C)(C)C)C(=O)c1cccc(Cl)c1 (configuration not stated) [Bupropion hydrochloride]	-0.577	-0.652	-0.448	-0.134	-0.453	-0.438
Clc1ccc(C(OCCN2CCCCC2)c2ccccc2)cc1 (configuration not stated) [Cloperastine hydrochloride]	3.12	1.44	1.35	-0.495	2.83	0.777
C[N+](C)(C)CCCCCCCCCC[N+](C)(C)C [Decamethonium bromide]	-0.547	-1.08	0.0371	0.872	-0.372	-0.446
COc1ccc(C(=O)N2CCCC2=O)cc1 [Aniracetam]	-0.475	0.124	-0.904	-0.402	-0.562	-0.3
CNCC(O)c1ccc(O)cc1 (racemic) [(+,-)-Synephrine]	-0.271	-0.444	0.673	-0.00115	-0.481	-0.576
NCC(O)c1ccc(O)cc1 (racemic) [(+,-)-Octopamine hydrochloride]	-0.262	0.0629	-0.464	-0.485	-0.407	-0.291
C[C@]12CCC(=O)C=C1C=C[C@@H]1[C@@H]2CC[C@@]2(C)[C@H]1CC[C@@]2(O)CCC(=O)O [Canrenoic acid potassium salt]	-0.568	-1.1	-1.15	-1.15	-0.611	-0.819
Cc1cc(C(C#N)c2ccc(Cl)cc2)c(Cl)cc1NC(=O)c1cc(I)cc(I)c1O (configuration not stated) [Closantel]	-0.54	-1	-0.93	-0.632	-0.512	-0.663
O=C([O-])c1ccccc1-c1c2cc(Br)c(=O)cc-2oc2[c]([Hg+])c([O-])c(Br)cc12.[Na+].[Na+].[OH-] [Merbromin]	-0.53	-1.95	-0.246	-0.654	-0.525	-0.65
C[C@]12CCC(=O)C(O)=C1CC[C@@H]1[C@@H]2CC[C@]2(C)C(=O)CC[C@@H]12 [Formestane]	1.1	1.9	2.53	2.23	2.1	1.15
C[N+]1(C)CCCC(OC(=O)C(O)(c2ccccc2)c2ccccc2)C1 (configuration not stated) [Mepenzolate bromide]	-0.582	-0.861	-0.409	-0.0861	-0.481	-0.374
COc1ccc(C(CN(C)C)C2(O)CCCCC2)cc1 (configuration not stated) [Venlafaxine]	-0.375	0.627	-0.148	-0.294	-0.383	-0.283
C[C@]12CC[C@H](O)C[C@@H]1CC[C@@H]1[C@@H]2CC[C@]2(C)C(=O)CC[C@@H]12 [Epiandrosterone]	1.56	0.767	2.3	2.67	2.15	1.85
COc1ccc(CN2CCNCC2)c(OC)c1OC [Trimetazidine dihydrochloride]	-0.479	0.3	-0.53	-0.184	-0.484	-0.365
Oc1cc(Cl)ccc1Oc1ccc(Cl)cc1Cl [Triclosan]	-0.463	0.177	-0.0345	3.99	-0.336	-0.129
C[N+]1(C)[C@@H]2CC[C@H]1C[C@@H](OC(=O)C(CO)c1ccccc1)C2 (some centres not stated) [Methylatropine nitrate]	-0.382	0.224	-0.241	0.542	-0.375	-0.173

SMILES	LBPA endosome anti-LBPA integrated intensity (z-score) [1]	LBPA endosome anti-LBPA integrated intensity (z-score) [2]	whole-cell filipin (z-score) [3]	whole-cell filipin (z-score) [4]	filipin (z-score) [5]	filipin (z-score) [6]
c1ccc2nc(N3CCNCC3)ccc2c1 [Quipazine dimaleate salt]	-0.64	0.00535	-0.594	-0.241	-0.575	-0.45
CCC1(C)CC(=O)NC(=O)C1 [Bemegride]	-0.67	-1.05	-0.832	-0.492	-0.547	-0.434
O=P1(NCCCl)OCCCN1CCCl (configuration not stated) [Ifosfamide]	-0.43	-0.294	0.0112	-0.489	-0.396	-0.611
CC[C@@H](C(N)=O)N1CCCC1=O [Levetiracetam]	-0.634	-1.5	-0.363	0.0516	-0.585	-0.523
O=C(O)CCCc1ccc(N(CCCl)CCCl)cc1 [Chlorambucil]	-0.184	1.86	1.33	2.72	-0.393	-0.471
O=c1[nH]oc2c1CCNC2 [THIP Hydrochloride]	-0.526	-1.24	-0.151	-1.07	-0.413	-0.582
CC1OC(OC2/C=C/C=C/C=C/C=C/CC/C=C/C=C/[C@H](C)[C@@H](O)[C@@H](C)[C@H](C)OC(=O)CC(O)CC(O)CC(O)CCC(O)C(O)C[C@]3(O)CC(O)C(C(=O)O)C(C2)O3)C(O)C(N)C1O (some centres not stated) [Nystatine]	-0.00963	0.129	0.146	0.0497	-0.136	-0.223
CNC(=O)Oc1ccc2c(c1)[C@]1(C)CCN(C)[C@@H]1N2C [Eserine sulfate, physostigmine sulfate]	-0.59	-0.404	-0.783	-0.229	-0.479	-0.36
NCCc1c[nH]c2ccc(O)cc12 [Serotonin hydrochloride]	-0.716	-1.58	-1.04	-1.21	-0.627	-0.624
NCC1(CC(=O)O)CCCCC1 [Gabapentin]	-0.54	-0.377	-0.349	-0.476	-0.52	-0.627
CC(C)c1c(CN(C)C(C)Cc2ccccc2)n(C)n(-c2ccccc2)c1=O (configuration not stated) [Famprofazone]	-0.355	-0.241	-0.228	-0.336	-0.4	-0.445
CCC1(CC)C(=O)C=CNC1=O [Pyrithyldione]	-0.626	-1.42	-0.51	-0.44	-0.527	-0.593
CN1[C@@H]2CC[C@H]1C[C@@H](OC(=O)C(CO)c1ccccc1)C2 (some centres not stated) [Atropine sulfate monohydrate]	-0.568	-0.87	-0.533	-0.945	-0.5	-0.345
CN1[C@@H]2C[C@@H](OC(=O)[C@H](CO)c3ccccc3)C[C@H]1[C@@H]1O[C@@H]12 [Scopolamine hydrochloride]	-0.422	-0.0951	-0.247	0.118	-0.45	-0.0653
C[C@@H]1CN([C@H]2CC[C@](C#N)(c3ccc(F)cc3)CC2)CC[C@]1(C(=O)O)c1ccccc1 [Levocabastine hydrochloride]	-0.412	-0.243	-0.194	-0.189	-0.388	-0.461
CN(C)C(=O)Oc1cccc([N+](C)(C)C)c1 [Neostigmine bromide]	-0.478	-0.496	-0.63	-0.608	-0.499	-0.715
C[C@]12CC[C@@H](O)C[C@H]1CC[C@@H]1[C@@H]2CC[C@]2(C)C(=O)CC[C@@H]12 [3-alpha-Hydroxy-5-beta-androstan-17-one]	-0.153	1.16	0.209	0.519	-0.175	-0.161
CN1C[C@H](CNC(=O)OCc2ccccc2)C[C@@H]2c3cccc4c3c(cn4C)C[C@H]21 [Metergoline]	3.11	1.47	1.11	1.28	4.03	4.18
CC(C)N(CCC(C(N)=O)(c1ccccc1)c1ccccn1)C(C)C (configuration not stated) [Disopyramide]	-0.423	0.142	-0.822	-0.537	-0.461	-0.294
C[N+]1([O-])[C@@H]2C[C@@H](OC(=O)[C@H](CO)c3ccccc3)C[C@H]1[C@@H]1O[C@@H]12 (some centres not stated) [Scopolamin-N-oxide hydrobromide]	-0.692	-1.8	-1.01	-0.711	-0.67	-0.618
N[C@@H]1C[C@H]1c1ccccc1 [Tranylcypromine hydrochloride]	-0.505	-0.919	-0.309	-0.693	-0.48	-0.53
CC(=O)NC1CCSC1=O (racemic) [N-Acetyl-DL-homocysteine Thiolactone]	-0.475	-0.898	-0.462	-0.0159	-0.405	-0.461
C#C[C@]1(O)CC[C@H]2[C@@H]3CCC4=CC(=O)CC[C@]4(C)[C@H]3CC[C@@]21C [Ethisterone]	-0.369	-0.214	-0.635	-1.08	-0.449	-0.685
